Experimental data taken from PubChem BioAssay (EPA / NIEHS).
The source made the active and inactive calls. The calls were made as follows: active = hit-call score of the fitted dose curve at least 0.9, where 1 is the maximum; inactive = score below 0.9.

assay: ATG_M_19_CIS: Attagene CIS-FACTORIAL HepG2 Assay for M19 Transcription Factor (Internal Marker) (AID 2282939); conditions: HepG2 Attagene CIS-FACTORIAL M19 internal marker reporter; actives raise or lower the signal
Method: ATG_CIS is a cell-based, multiplexed-readout assay that uses HepG2, a human liver cell line, with measurements taken at 24 hours after chemical dosing in a 24-well plate.ATG_M_19_CIS is one of 52 assay component(s) measured or calculated from the ATG_CIS assay. It is designed to make measurements of mRNA induction, a form of inducible reporter, as detected with fluorescence intensity signals by Reverse transcription polymerase chain reaction (RT-PCR) and Capillary electrophoresis technology.Data from the assay component ATG_M_19_CIS was analyzed into 1 assay endpoint. This assay endpoint, ATG_M_19_CIS, was analyzed with bidirectional fitting relative to DMSO as the negative control and baseline of activity. Using a type of inducible reporter, measures of mRNA for gain or loss-of-signal activity can be used to understand the background control at the transcription factor-level as they relate to the gene . Furthermore, this assay endpoint can be referred to as a secondary readout, because this assay has produced multiple assay endpoints where this one serves a background control function. To generalize the intended target to other relatable targets, this assay endpoint is annotated to the background measurement intended target family, where the subfamily is internal marker.
Human liver HepG2 cells are transiently transfected with multiple reporter transcription units (MRTUs) in 6-well plates using FuGene 6 reagent (Roche; 3 ml FuGene/1 mg DNA). The MRTU constructs are regulated by a cis-regulating element (promoter). […] A major difference between the CIS and TRANS system is that in CIS activities of endogenous TFs are measured, whereas the TRANS assay evaluates changes in activities of exogenous, chimeric NR-Gal4 proteins. […] At the end of 24 hour incubation, total RNA was isolated using TriZol reagent (Invitrogen). The isolated RNA is then reverse-transcribed using oligo(dT) primer and Mo-MLV reverse transcriptase (Invitrogen) with DNAse I (Ambion) treatment for 30 min. The one-tenth of the produced cDNA was amplified by PCR using Taq DNA polymerase (Invitrogen) and two reporter sequence-specific primers. The PCR products were fluorescently labeled by primer extension with 6-arboxyfluorescein (6-FAM) 5'-labeled reporter sequence-specific primer (2 min at 95 C, 20 s at 68 C and 10 min at 72 C) and these products were digested with 5U of HpaI (New England Biolabs) for 2h at 37 C. The fragments were purified using Qiaquick PCR columns (Qiagen), analyzed on an ABI 3130xL genetic analyzer (Applied Biosystems) with peak positions identified by using a set of X-rhodamine (ROX)-labeled MapMarker1000 molecular weight standards (BioVentures). The raw capillary electrophoresis data was processed using Attagraph software (Attagene).

| Compound | outcome | AC50 |
| --- | --- | --- |
| COc1cc(C)cc(O)c1 | inactive | – |
| CC(=O)/C=C/C1=C(C)CCCC1(C)C | inactive | – |
| O=C1NC(=O)c2ccccc21 | inactive | – |
| O=[N+]([O-])c1ccc(Nc2ccc(Nc3ccccc3)c(S(=O)(=O)O)c2)c([N+](=O)[O-])c1 | inactive | – |
| CCN(CC)c1ccc(C(=C2C=CC(=[N+](CC)CC)C=C2)c2ccc(S(=O)(=O)O)cc2S(=O)(=O)[O-])cc1 | inactive | – |
| O=C=NC1CCC(CC2CCC(N=C=O)CC2)CC1 (stereo not given) | – | 100 µM (active) |
| C[C@H]1C[C@H]2[C@@H]3CCC4=CC(=O)C=C[C@]4(C)[C@@]3(F)[C@@H](O)C[C@]2(C)[C@@]1(O)C(=O)COP(=O)(O)O | inactive | – |
| Nc1ccc(F)c([N+](=O)[O-])c1 | inactive | – |
| O=S(=O)(O)NC1CCCCC1 | inactive | – |
| CCCCc1ccc(N)cc1 | inactive | – |
| CC(c1cc2ccccc2s1)N(O)C(N)=O (stereo not given) | inactive | – |
| Cc1cccc(Nc2ccccc2C(=O)O)c1C | inactive | – |
| CCCCCCCCCCCCCOS(=O)(=O)O | inactive | – |
| O=C(O)c1snc(Cl)c1Cl | inactive | – |
| CC(C)=CCC/C(C)=C/COC=O | inactive | – |
| COc1ccc(NC(=O)CC(C)=O)cc1 | inactive | – |
| CC(=O)Nc1ccc(C)cc1C | inactive | – |
| CCOc1ccccc1OCC | inactive | – |
| CC1=CC(=O)NS(=O)(=O)O1 | inactive | – |
| O=C(Cl)c1cccc(C(=O)Cl)c1 | inactive | – |

| Compound | outcome | AC50 |
| --- | --- | --- |
| CN(C)C(=N)N=C(N)N | inactive | – |
| OC1C(O)C(O)C(O)C(O)C1O (stereo not given) | inactive | – |
| C=CC(=O)OCCn1c(=O)n(CCOC(=O)C=C)c(=O)n(CCOC(=O)C=C)c1=O | inactive | – |
| CC(=O)C=CC1=C(C)CCCC1(C)C | inactive | – |
| CC(C)=CCCC(C)CC=O (stereo not given) | inactive | – |
| CC1(C)OC[C@@H]2O[C@@]3(C(=O)O)OC(C)(C)O[C@H]3[C@@H]2O1 | inactive | – |
| CC(C)=CCC[C@H](C)CC=O | inactive | – |
| Cc1ccc(C(C)C)cc1O | inactive | – |
| O=C(O)c1cccc([N+](=O)[O-])c1 | inactive | – |
| CCCCNC(=O)NS(=O)(=O)c1ccc(C)cc1 | inactive | – |
| COC(C)CCO (stereo not given) | inactive | – |
| CC(C)(CO)[N+](=O)[O-] | inactive | – |
| BrC1CCC(Br)C(Br)CCC(Br)C(Br)CCC1Br (stereo not given) | inactive | – |
| CC(C#N)(CCC(=O)O)N=NC(C)(C#N)CCC(=O)O (stereo not given) | inactive | – |
| CSc1nnc(C(C)(C)C)c(=O)[nH]1 | inactive | – |
| C=C(C)[C@@H]1CC[C@@H](C)C[C@@H]1O | inactive | – |
| CC(C)(C)C(=O)c1ccccc1 | inactive | – |
| NC(=O)NC1NC(=O)NC1=O (stereo not given) | inactive | – |
| C#C[C@]1(O)CC[C@H]2[C@@H]3CCC4=Cc5oncc5C[C@]4(C)[C@H]3CC[C@@]21C | inactive | – |
| CCCCCCCCCOC(C)=O | inactive | – |
